Experimental data taken from PubChem BioAssay AID602241 (Southern Research Specialized Biocontainment Screening …, 2012).
Potency and affinity values are given separately. Calls of active or inactive are those of the source. Entries that show only a call come without a potency. No rule for the calls is given here.

Test: VEEV TC 83 cytopathic effect inhibition, infected cells, confirmatory screen (AID 602241)

O=c1c2cc([N+](=O)[O-])ccc2nc(CN2CCN(c3ccccc3)CC2)n1-c1ccccc1F
outcome: inactive

O=C(Oc1ccc2ccccc2c1Br)N1CCCCCC1
outcome: inactive
